# PHOSPHO1 block: PHOSPHO1 (human) inhibition. Q8TCT1. recombinant PHOSPHO1, absorbance phosphatase assay. inhibition, % at 13.3 µM. 290,000 tested, 1.1% active. AID 1565; in the data active = inhibition above about 60%
# UBC9 SUMO inh: inhibitors of human SUMOylation (UBC9); P63279; HTRF SUMOylation assay, SAE1/SAE2 + UBC9, in vitro; inhibition, % at 35 µM; 290,000 tested, 0.36% active; in the data active = inhibition above about 50%, passing the limit was not always enough
# p97 inhibitor: blocks human p97 ATPase activity; AID 1481; recombinant p97 ATPase, Kinase-Glo ATP luminescence, 3 h; 220,000 tested, 0.42% active; inhibition, % at 8 µM; in the data active = inhibition above about 15%;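 also: 0% = DMSO vehicle and 100% = wells lacking enzyme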
# HDAC3 inh: inhibitors of human histone deacetylase 3; inhibition, % at 8.3 µM; 320,000 tested, 0.15% active; O15379; recombinant HDAC3, fluorogenic peptide/trypsin coupled, fluorescence; in the data active = inhibition above about 26%, passing the limit was not always enough
# G6PDH counter: inhibits Leuconostoc G6PDH, flagging false hits in G6PDH-based assays; AID 1020; Purified L. mesenteroides G6PDH, diaphorase/resazurin coupled fluorescence, 45 min; inhibition, % at 5 µM; 200,000 tested, 0.12% active; in the data active = inhibition above about 50%
# PfM18AAP inh-1: blocks P. falciparum M18 aspartyl aminopeptidase. recombinant PfM18AAP, H-Glu-NHMec fluorogenic cleavage. inhibition, % at 7.35 µM. 290,000 tested, 1.2% active. AID 1822;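 active = inhibition above the campaign mean inhibition over all tested compounds plus 3 SD, cut at about 28% in these data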;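 also: 0% = plate median of test compound wells and 100% = 2 mM ZnCl2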
# p97 confirm: human p97 ATPase inhibition, confirmation; shares compounds with p97 inhibitor; recombinant p97 ATPase, Kinase-Glo ATP luminescence; inhibition, % at 8 µM; 760 tested, 44% active; AID 1517;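 active = percent inhibition of p97 ATPase above a set limit, the primary screen's mean plus 3 SD, cut at about 15% in these data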;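 also: 0% = DMSO wells and 100% = wells lacking p97 protein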
# PfM18AAP inh-2: PfM18AAP inhibition, confirmation. shares compounds with PfM18AAP inh-1. inhibition, % at 7.35 µM. 2,400 tested, 28% active. recombinant PfM18AAP, H-Glu-NHMec fluorogenic cleavage;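 active = mean inhibition over replicate wells above the hit cutoff set for the earlier primary screen, cut at about 29% in these data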;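 also: 0% = median of test compound wells and 100% = 2 mM ZnCl2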
# CTSL1 counter: Cathepsin L (human) inhibition, confirmation; shares compounds with PfM18AAP inh-1; inhibition, % at 5.96 µM; purified cathepsin L1, Z-Leu-Arg-MCA fluorescence; 2,400 tested, under 10 active;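 active = average inhibition across replicates above the hit cutoff set in the earlier primary screen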;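 also: 0% = median of test compound wells and 100% = Z-Phe-Ala-diazomethylketone 1 µM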
# Target sequence (P07711 whole entry, looked up): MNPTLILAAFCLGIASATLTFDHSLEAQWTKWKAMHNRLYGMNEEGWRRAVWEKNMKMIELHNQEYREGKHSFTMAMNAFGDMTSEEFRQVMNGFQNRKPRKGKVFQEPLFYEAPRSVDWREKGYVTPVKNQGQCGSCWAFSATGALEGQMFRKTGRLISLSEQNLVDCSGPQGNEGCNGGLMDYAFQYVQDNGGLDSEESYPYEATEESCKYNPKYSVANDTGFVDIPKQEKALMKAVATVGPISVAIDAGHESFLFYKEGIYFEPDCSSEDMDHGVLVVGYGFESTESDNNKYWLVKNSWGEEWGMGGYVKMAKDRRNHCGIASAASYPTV
# Active calls of the source: *; / = not tested or not shown. Compounds with a hit are over-represented: about 2.5% of the library has one in this group of screens.
SMILES,PHOSPHO1 block,UBC9 SUMO inh,p97 inhibitor,HDAC3 inh,G6PDH counter,PfM18AAP inh-1,p97 confirm,PfM18AAP inh-2,CTSL1 counter
NC(C(=O)O)c1cc(=O)[nH]o1 (stereo not given),/,/,/,5,/,/,/,/,/
CC1=C(C(=O)O)N2C(=O)[C@@H](NC(=O)CCCC(=O)O)[C@H]2SC1,36,14,5,0,6,36*,/,15,3
COCCOC(=O)c1c(N)n(Cc2ccc(OC)cc2)c2nc3ccccc3nc12,-3,21,13,-58,7,35*,/,-20,10
CCCCCn1c(=O)c(C(=O)NC(C)c2ccccc2)c(O)c2ccccc21 (stereo not given),19,-16,/,8,/,2,/,/,/
OCCOCCO,/,/,/,0,/,/,/,/,/
N#CC(C#N)=NNc1ccc(S(N)(=O)=O)cc1,20,24,23*,11,/,-2,25*,/,/
CCOC(=O)c1c(N)n(Cc2ccc(OC)cc2)c2nc3ccccc3nc12,-2,16,2,/,5,-5,/,/,/
Cc1nc2c(=O)n(C)c(=O)nc-2n(C)n1,68*,103*,31*,-4,68*,1,38*,/,/
Nc1ccnn1C1CCNCC1,21,11,2,-5,-15,3,/,/,/
CN1C(=O)C(Cc2ccc3c(c2)OCO3)C(=O)N(C)C1=O,-32,15,8,4,25,34*,/,0,-3
C[C@]12CCC3C(CC[C@H]4C[C@@H](O)CC[C@]34C)C1C[C@@H](Br)[C@H]2O (stereo not given in full),/,/,/,-3,/,/,/,/,/
CC1CCC[C@H](O)CCCCCc2cc(O)cc(O)c2C(=O)O1 (stereo not given in full),32,14,17*,2,7,7,25*,/,/
O=c1[nH]c(=O)n(Cc2ccco2)c(O)c1/C=N/N1CCCCCC1,-12,21,-1,0,15,9,/,/,/
Cc1ccc(S(=O)(=O)N(C)N=O)cc1,/,/,/,4,/,/,/,/,/
Cc1cc(OCC(=O)N2C[C@H]3C[C@@H](C2)c2cccc(=O)n2C3)c2c(C)cc(=O)oc2c1,18,35,/,-14,/,0,/,/,/
Cc1ccc(S(=O)(=O)N(C)C/N=C(\N)N[N+](=O)[O-])cc1,37,8,15*,-10,0,-5,7,/,/
C[C@]12CCC(=O)C=C1CCC1C2CC[C@@]2(C)C1CC[C@@H]2O (stereo not given in full),/,/,/,1,/,/,/,/,/
CN1CCC(n2nccc2N)CC1,15,-2,15*,-3,4,2,2,/,/
O=C1NC(=O)N(Cc2ccco2)C(=O)/C1=C/C=C/c1ccco1,-35,73*,31*,20,/,35*,12,-4,-2
N#Cc1c(/N=C/c2c(O)n(Cc3ccco3)c(=O)[nH]c2=O)sc2c1CCCC2,-34,20,7,4,1,37*,/,-43,-4
CCN(CC)c1ccc(N=Cc2c(O)n(Cc3ccco3)c(=O)[nH]c2=O)cc1,8,26,4,0,/,42*,/,-52,0
NNc1n[nH]c(=S)n1N,-170,17,0,3,/,42*,/,40*,3
Cc1ccccc1CCNCc1cc2cccc(C)c2[nH]c1=O,19,3,/,5,/,16,/,/,/
C[C@]12CC[C@@H]3c4ccc(O)c(O)c4CC[C@H]3[C@@H]1CC[C@@H]2O,36,1,23*,3,34,57*,5,92*,-4
O=C1NC(=O)C(=Cc2coc3ccc(O)cc3c2=O)C(=O)N1,-2,15,9,2,/,39*,/,19,-1
CN1C(=O)C(Cc2ccsc2)C(=O)N(C)C1=O,56,6,7,0,3,-1,/,/,/
O=C(O)CC1OCC=C2CN3CCC45C6=CC(=O)C(=O)C([N+](=O)[O-])=C6NC4C1C2CC35 (stereo not given),37,100*,38*,4,/,24,37*,/,/

# Source: PubChem (several laboratories)
